Data: PubChem BioAssay (NCATS)
Records with an inconclusive call do not appear. Entries that show only a call come without a potency. Values without a mark were called inactive. The source made the active and inactive calls. Unless noted, the call rests on the fitted dose curve; in most records, active means well fitted curve in the direction sought with a large enough effect; inconclusive means small, poorly fitted or top-dose-only effect, or another doubt; inactive means no such curve, though single readings can be large; an effect the other way counts as inactive or inconclusive.

Key:
[1] = molecular target: Protein phosphatase 1D (Homo sapiens) (UniProt O15297); experiment: RapidFire Mass Spectrometry qHTS Assay for Modulators of WT P53-Induced Phosphatase 1 (WIP1) (AID 1347424);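 further: amount of dephosphorylated VEPPL-S-QETFS peptide product formed by WIP1; series mostly up to about 63 µM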
Summary of the method: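 10 nM WIP1 + cpd, 1 h RT; + 2 uM VEPPL-pS-QETFS, 5 min RT; stop 0.5% formic acid; labelled product standard 1 uM; RapidFire MS. Buffer 50 mM Tris pH 7.5, 30 mM MgCl2, 1 mM TCEP.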

[2] = molecular target: Protein phosphatase 1D (Homo sapiens) (UniProt O15297); experiment: Rhodamine-PBP qHTS Assay for Modulators of WT P53-Induced Phosphatase 1 (WIP1) (AID 1347425)
Summary of the method: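 WIP1 (5 nM final) was preincubated with compound for 1 hour at room temperature. It then dephosphorylated 10 uM VEPPL-pS-QETFS peptide in Tris-HCl pH 7.5 with 30 mM MgCl2. Released Pi was detected by 10 uM Rh-PBP fluorescence (ex 525/em 598 nm) read at 1-min intervals for 11 min, as delta f1 - f0.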

[3] = Primary qHTS for inhibitors of La Crosse Virus (LACV) - induced cell death in SH-SY5Y cells (AID 1508616);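 further: top concentration of the series differs between compounds; higher means more rescue of cells from virus-induced death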
Summary of the method: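 SH-SY5Y cells (6000/well) plated 24 h, then given compounds by pin transfer and LACV at 0.01 MOI for 6 days at 37C. Viability measured by ATPLite luminescence, normalized to infected DMSO and uninfected DMSO.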

[4] = molecular target: Calcium and integrin-binding protein 1 (Homo sapiens) (UniProt Q99828); experiment: Primary qHTS for Identification of Calcium Integrin Binding Protein 1 (CIB1) Competitor (AID 1508620); further: potency means the concentration at half of the fitted maximal effect
Summary of the method: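 CIB1-GST (1 uM final) and compound incubated 15 min at room temperature before adding FITC-alphaIIb peptide tracer (100 nM final). Competition for binding read by fluorescence polarization (ex 480, em 540) after another 15 min at room temperature.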

[5] = Primary qHTS for small molecule stabilizers of the endoplasmic reticulum resident proteome: Secreted ER Calcium Modulated Protein (SERCaMP) assay (AID 1508630); further: potency means the concentration at half of the fitted maximal effect
Summary of the method: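 GLuc-SERCaMP-expressing SH-SY5Y cells, pretreated 16 h with compound, are challenged with thapsigargin to empty ER calcium stores; after 4 h, coelenterazine is added directly to the medium and luminescence is imaged.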

[6] = A High-Content qHTS Against Drug Library for the Identification of Small Molecules that Inhibit DYT1 Early Onset Primary Dystonia-Associated Cell Pathology (AID 1645839; calls by dose curve; further: potency means the concentration at half of the fitted maximal effect)
Summary of the method: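 In this high-content image screen, delE TorsinA mislocalization in inducible Flp-In 293 cells is scored as %pathology, with cell count serving as the counterscreen. Compound exposure lasts 48 h under tetracycline induction in reduced-serum medium.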

[7] = molecular target: Cytochrome P450 2D6 (Homo sapiens) (UniProt P10635); experiment: Cytochrome P450 family 2 subfamily D member 6 (CYP2D6) small molecule antagonists: luciferase biochemical (cell-free) qHTS assay (AID 1645840; active means well fitted curve in the direction sought with a large enough effect in the repeat runs; an effect the other way counts as inactive or inconclusive; further: nearly all actives have a fitted effect of over 55% in size; further: potency means the concentration at half of the fitted maximal effect)
Summary of the method: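 P450-Glo luminescent screen: recombinant CYP2D6 enzyme–proluciferin substrate mix preincubated with compound 10 min at room temperature, then NADPH regeneration added for 1 h at room temperature. Detection reagent added for 20 min; luciferin light read as relative luminescence units.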

[8] = molecular target: Cytochrome P450 3A4 (Homo sapiens) (UniProt P08684); experiment: Cytochrome P450 family 3 subfamily A member 4 (CYP3A4) small molecule antagonists: luciferase qHTS assay (AID 1645841; active means well fitted curve in the direction sought with a large enough effect in the repeat runs; an effect the other way counts as inactive or inconclusive; further: nearly all actives have a fitted effect of over 45% in size)
Summary of the method: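 Luminescent CYP3A4 activity readout: compounds plus enzyme-substrate mix 10 min at room temperature, reaction started with NADPH regenerating system for 1 h, stopped with detection reagent, read after 20 min. Ketoconazole served as control.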

[9] = Primary qHTS for inhibitors of nuclear receptor binding SET domain protein 2 (NSD2) in an isogenic RCH-ACV NSD2 p.E1099K mutant (9B) (AID 1645876); further: nearly all actives have a fitted effect of over 70% in size; further: potency means the concentration at half of the fitted maximal effect
[10] = Primary qHTS for inhibitors of nuclear receptor binding SET domain protein 2 (NSD2) in an RCH-ACV wild type WT cells (2C) (AID 1645877); further: nearly all actives have a fitted effect of over 70% in size; further: potency means the concentration at half of the fitted maximal effect
[11] = molecular target: Cytochrome P450 2C9 (Homo sapiens) (UniProt P11712); experiment: Cytochrome P450 family 2 subfamily C member 9 (CYP2C9) small molecule antagonists: luciferase biochemical (cell-free) qHTS assay (AID 1645842; active means well fitted curve in the direction sought with a large enough effect in the repeat runs; an effect the other way counts as inactive or inconclusive; further: nearly all actives have a fitted effect of over 55% in size; further: potency means the concentration at half of the fitted maximal effect)
Summary of the method: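 Luminescence, after 20 min with luciferin detection reagent, reflected CYP2C9 turnover during a 1 h NADPH-driven reaction at 37C. Enzyme-substrate mix contained 0.4% bovine serum albumin and was preincubated with compound 10 min at room temperature.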

[12] = molecular target: Calcium and integrin-binding protein 1 (Homo sapiens) (UniProt Q99828); experiment: Confirmatory qHTS for Identification of Calcium Integrin Binding Protein 1 (CIB1) Competitor (AID 1508617); further: potency means the concentration at half of the fitted maximal effect; nearly all actives have a fitted effect of over 65% in size
Summary of the method: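 FP competition: CIB1-GST (1 uM final) in 5 mM HEPES pH 7.4, 125 mM NaCl, 5 mM CaCl2, 0.01% Tween20 preincubated 15 min RT with compounds (up to 114 uM), then FITC-alphaIIb peptide (100 nM), 15 min RT; Ex 480/Em 540.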

[13] = Confirmatory qHTS for small molecule stabilizers of the endoplasmic reticulum resident proteome: Secreted ER Calcium Modulated Protein (SERCaMP) assay (AID 1508628); further: nearly all actives have a fitted effect of over 40% in size; further: potency means the concentration at half of the fitted maximal effect
Summary of the method: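 SH-SY5Y cells stably expressing GLuc-SERCaMP, treated 16 h with compound (primary 1.53, 7.67, 38.3 uM; confirmation 11 concentrations, up to 76.6 uM), then 100 nM thapsigargin for 4 h. Secreted Gaussia luciferase in medium read by coelenterazine luminescence.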

[14] = Cell Viability qHTS for small molecule stabilizers of the endoplasmic reticulum resident proteome (AID 1508629); conditions: cell viability counter-screen, 100 nM thapsigargin for final 4 h;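 further: human SH-SY5Y neuroblastoma cells carrying the GLuc-SERCaMP reporter; compound exposure about 46 h in total before the viability read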
[15] = Counterscreen qHTS for small molecule stabilizers of the endoplasmic reticulum resident proteome: GLuc-NoTag assay (AID 1508627);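 further: SH-SY5Y cells given compound then 100 nM thapsigargin to empty ER calcium; series mostly up to about 76 µM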
Summary of the method: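 Luminescence of Gaussia luciferase secreted into the medium (coelenterazine, 0.07x final, unlysed cells) was the read-out. Human SH-SY5Y neuroblastoma cells constitutively secreting untagged GLuc received compound for 19 h, then 100 nM thapsigargin for 4 h.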

Protein phosphatase 1D (Homo sapiens), sequence (O15297 whole entry, looked up): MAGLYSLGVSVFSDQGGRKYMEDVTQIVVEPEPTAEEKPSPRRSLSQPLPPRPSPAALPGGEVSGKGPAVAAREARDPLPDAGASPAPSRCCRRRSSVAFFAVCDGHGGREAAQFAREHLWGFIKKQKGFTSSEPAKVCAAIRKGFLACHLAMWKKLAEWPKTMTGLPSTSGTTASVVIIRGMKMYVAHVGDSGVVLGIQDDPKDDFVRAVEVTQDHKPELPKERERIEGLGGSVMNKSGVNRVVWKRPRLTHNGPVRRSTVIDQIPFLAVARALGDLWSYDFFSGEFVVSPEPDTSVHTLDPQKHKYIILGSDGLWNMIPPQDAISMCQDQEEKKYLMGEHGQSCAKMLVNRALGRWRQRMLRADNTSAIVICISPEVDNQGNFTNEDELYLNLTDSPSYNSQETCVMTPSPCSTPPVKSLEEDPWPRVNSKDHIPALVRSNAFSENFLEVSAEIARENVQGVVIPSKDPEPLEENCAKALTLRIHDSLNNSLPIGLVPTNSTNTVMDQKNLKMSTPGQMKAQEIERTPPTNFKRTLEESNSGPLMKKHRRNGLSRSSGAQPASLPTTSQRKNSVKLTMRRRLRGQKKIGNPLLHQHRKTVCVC
Calcium and integrin-binding protein 1 (Homo sapiens), sequence (Q99828 whole entry, looked up): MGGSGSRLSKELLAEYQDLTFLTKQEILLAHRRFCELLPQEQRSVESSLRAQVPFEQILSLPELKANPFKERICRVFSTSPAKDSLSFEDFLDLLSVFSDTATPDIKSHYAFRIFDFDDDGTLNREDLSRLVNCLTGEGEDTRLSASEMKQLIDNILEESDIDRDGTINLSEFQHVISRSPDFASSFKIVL
Cytochrome P450 2C9 (Homo sapiens), sequence (P11712 whole entry, looked up): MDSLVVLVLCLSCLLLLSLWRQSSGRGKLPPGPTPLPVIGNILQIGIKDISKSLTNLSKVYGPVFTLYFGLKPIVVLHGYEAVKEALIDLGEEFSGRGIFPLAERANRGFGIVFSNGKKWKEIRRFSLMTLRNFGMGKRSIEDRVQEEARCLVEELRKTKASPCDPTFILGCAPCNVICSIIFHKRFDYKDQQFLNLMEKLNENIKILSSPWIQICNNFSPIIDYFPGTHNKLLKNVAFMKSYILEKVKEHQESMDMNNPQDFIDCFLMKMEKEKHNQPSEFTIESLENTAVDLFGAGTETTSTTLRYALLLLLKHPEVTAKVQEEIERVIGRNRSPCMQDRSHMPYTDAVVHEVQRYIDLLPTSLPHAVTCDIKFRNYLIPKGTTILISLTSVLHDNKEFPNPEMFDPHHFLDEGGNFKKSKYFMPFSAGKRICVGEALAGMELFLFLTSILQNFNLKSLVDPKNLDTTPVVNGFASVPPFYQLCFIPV
Cytochrome P450 2D6 (Homo sapiens), sequence (P10635 whole entry, looked up): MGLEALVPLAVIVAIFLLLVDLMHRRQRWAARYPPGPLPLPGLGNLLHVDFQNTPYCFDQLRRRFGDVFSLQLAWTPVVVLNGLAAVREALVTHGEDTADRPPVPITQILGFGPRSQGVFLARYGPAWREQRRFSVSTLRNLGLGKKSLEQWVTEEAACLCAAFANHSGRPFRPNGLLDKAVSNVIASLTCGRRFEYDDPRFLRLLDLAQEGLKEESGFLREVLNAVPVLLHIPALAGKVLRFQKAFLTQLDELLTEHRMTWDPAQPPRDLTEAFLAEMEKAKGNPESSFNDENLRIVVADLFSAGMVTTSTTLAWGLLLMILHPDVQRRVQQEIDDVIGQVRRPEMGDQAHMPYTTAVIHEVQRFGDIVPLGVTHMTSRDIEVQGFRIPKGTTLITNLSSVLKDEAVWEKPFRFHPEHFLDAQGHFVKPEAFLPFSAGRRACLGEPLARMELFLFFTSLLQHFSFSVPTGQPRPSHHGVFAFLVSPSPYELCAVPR
Cytochrome P450 3A4 (Homo sapiens), sequence (P08684 whole entry, looked up): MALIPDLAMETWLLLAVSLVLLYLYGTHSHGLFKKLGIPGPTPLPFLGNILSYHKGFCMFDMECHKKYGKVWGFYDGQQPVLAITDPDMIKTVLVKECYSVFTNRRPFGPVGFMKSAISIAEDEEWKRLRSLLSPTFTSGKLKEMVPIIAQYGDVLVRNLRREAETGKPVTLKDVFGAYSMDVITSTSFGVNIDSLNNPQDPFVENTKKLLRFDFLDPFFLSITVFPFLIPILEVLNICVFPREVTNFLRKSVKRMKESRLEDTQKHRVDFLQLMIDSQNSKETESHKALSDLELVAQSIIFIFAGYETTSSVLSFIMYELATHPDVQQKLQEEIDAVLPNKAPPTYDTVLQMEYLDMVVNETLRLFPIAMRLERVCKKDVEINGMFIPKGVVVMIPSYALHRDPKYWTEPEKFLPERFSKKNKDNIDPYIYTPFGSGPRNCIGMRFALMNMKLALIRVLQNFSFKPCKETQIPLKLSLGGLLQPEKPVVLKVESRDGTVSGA

Row | Structure (SMILES) | Potency [1] | outcome [2] | Potency [3] | Potency [4] | Potency [5] | Potency [6] | Potency [7] | outcome [8] | Potency [9] | Potency [10] | Potency [11] | Potency [12] | Potency [13] | max response [14] [%] | outcome [15]
1 | CN1CCC[C@@H]1c1cccnc1 | inactive | inactive | inactive | inactive | inactive | inactive | inactive | inactive | inactive | inactive | – | – | – | – | –
2 | C[C@@H](CN(C)C)CN1c2ccccc2Sc2ccccc21 | inactive | inactive | inactive | inactive | – | – | – | – | – | – | – | – | – | – | –
3 | Cc1onc(-c2c(Cl)cccc2Cl)c1C(=O)N[C@@H]1C(=O)N2[C@@H]1SC(C)(C)[C@@H]2C(=O)O | inactive | inactive | inactive | inactive | inactive | inactive | inactive | – | inactive | inactive | 20.4 µM (active) | – | – | – | –
4 | CCOc1ccc2nc3cc(N)ccc3c(N)c2c1 | inactive | inactive | inactive | 44.7 µM (active) | inactive | inactive | 15.5 µM (active) | – | 5.96 µM (active) | 5.31 µM (active) | inactive | 25.1 µM (active) | – | – | –
5 | O=C(Nc1ccc(Cl)c(Cl)c1)C1CC1 | inactive | inactive | inactive | inactive | inactive | inactive | inactive | – | – | – | – | – | – | – | –
6 | CC(=O)CC(c1ccc([N+](=O)[O-])cc1)c1c(O)c2ccccc2oc1=O (stereo not given) | inactive | inactive | inactive | inactive | inactive | inactive | inactive | – | inactive | inactive | 2.19 µM (active) | – | – | – | –
7 | COC1=CC(=O)C[C@@H](C)[C@]12Oc1c(Cl)c(OC)cc(OC)c1C2=O | inactive | inactive | inactive | inactive | inactive | inactive | inactive | – | – | – | inactive | – | – | – | –
8 | CC1=C(C(=O)OC(C)C)C(c2cccc([N+](=O)[O-])c2)C(C(=O)OC2CN(C(c3ccccc3)c3ccccc3)C2)=C(N)N1 (stereo not given) | inactive | inactive | inactive | inactive | – | – | 9.77 µM (active) | – | inactive | inactive | 1.95 µM (active) | – | 28.2 µM (active) | -0.744 | –
9 | CCN1CCN(c2cc3c(cc2F)c(=O)c(C(=O)O)cn3C2CC2)CC1 | inactive | inactive | inactive | inactive | 1.12 µM (active) | – | inactive | – | inactive | inactive | inactive | – | inactive | 21.1 | inactive
10 | CCCCCCCCCCCCCCCCCC(=O)OCC(O)CO (stereo not given) | inactive | inactive | inactive | inactive | – | inactive | inactive | – | inactive | inactive | inactive | – | inactive | 15.4 | inactive
11 | CC(C)N=C(N)/N=C(\N)Nc1ccc(Cl)cc1 | inactive | inactive | inactive | inactive | – | – | 3.09 µM (active) | – | – | – | inactive | – | – | – | inactive
12 | CN(C/C=C/c1ccccc1)Cc1cccc2ccccc12 | inactive | inactive | inactive | inactive | inactive | inactive | 0.347 µM (active) | inactive | – | – | – | – | – | – | –
13 | CC1(C)OC[C@@H](COC(=O)CCc2ccc(OC[C@@H](O)CNCCNC(=O)N3CCOCC3)cc2)O1 | inactive | inactive | inactive | inactive | inactive | inactive | inactive | – | inactive | inactive | inactive | – | – | – | –
14 | O=C1OC2(c3ccc(O)cc3Oc3cc(O)ccc32)c2ccccc21 | inactive | inactive | inactive | inactive | inactive | 7.08 µM (active) | inactive | – | – | – | inactive | – | – | – | –
15 | CC(O)(P(=O)(O)O)P(=O)(O)O | inactive | inactive | inactive | inactive | inactive | inactive | inactive | – | inactive | inactive | inactive | – | – | – | –
16 | OC[C@@H](O)[C@@H](O[C@@H]1O[C@H](CO)[C@H](O)[C@H](O)[C@H]1O)[C@H](O)[C@@H](O)CO | inactive | inactive | inactive | inactive | inactive | inactive | inactive | – | inactive | inactive | inactive | – | – | – | –
17 | Cc1c(N(C)CS(=O)(=O)O)c(=O)n(-c2ccccc2)n1C | inactive | inactive | inactive | inactive | inactive | inactive | inactive | – | inactive | inactive | inactive | – | – | – | –
18 | CN(C)C(=S)SC(=S)N(C)C | inactive | inactive | inactive | inactive | – | inactive | inactive | – | 2.11 µM (active) | 2.99 µM (active) | – | – | inactive | – | inactive
19 | C[C@]12CC[C@H]3[C@@H](CCC4=CC(=O)CC[C@@]43C)[C@@H]1CC[C@@H]2C(=O)CO | inactive | inactive | inactive | inactive | inactive | inactive | inactive | – | – | – | inactive | – | – | – | –
20 | CCCN1CCCC[C@H]1C(=O)Nc1c(C)cccc1C | inactive | inactive | inactive | inactive | inactive | inactive | 4.9 µM (active) | – | inactive | inactive | inactive | – | – | – | –
